Source: PubChem BioAssay (several laboratories)
Sampled rows, rich in hits. Any-hit rate of the full collection: about 22%.
CYP2C19 act: cytochrome P450 2C19 (human) activation; P33261; AID 1025; activation factor at 5 µM; recombinant CYP2C19, luciferin-H EGE luminescence; stronger effect = higher value; 0 = fully inhibited enzyme, 1 = untreated enzyme; 96,000 tested, under 10 active;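 active means activation factor of at least 2 at 5 µM in the primary screen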
CYP2C19 inhib: inhibitors of human CYP2C19; P33261; CYP2C19 Supersomes, luciferin-H EGE luminescence, 30 min; inhibition, % at 5 µM; 96,000 compounds, 21% hits;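 active means CYP2C19 inhibition above a set limit at 5 µM in the primary screen, cut at about 50% in these data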
CYP2C9 activ: increases human cytochrome P450 2C9 activity | activation factor at 5 µM | 96,000 compounds, 1.4% hits | recombinant CYP2C9, luciferin-H conversion, luminescence; stronger effect = higher value; factor 1 = untreated enzyme, 0 = blocked | P11712;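 active means activation factor of 2 or more for CYP2C9 at a 5 µM dose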
Target sequence (P11712 whole entry, looked up): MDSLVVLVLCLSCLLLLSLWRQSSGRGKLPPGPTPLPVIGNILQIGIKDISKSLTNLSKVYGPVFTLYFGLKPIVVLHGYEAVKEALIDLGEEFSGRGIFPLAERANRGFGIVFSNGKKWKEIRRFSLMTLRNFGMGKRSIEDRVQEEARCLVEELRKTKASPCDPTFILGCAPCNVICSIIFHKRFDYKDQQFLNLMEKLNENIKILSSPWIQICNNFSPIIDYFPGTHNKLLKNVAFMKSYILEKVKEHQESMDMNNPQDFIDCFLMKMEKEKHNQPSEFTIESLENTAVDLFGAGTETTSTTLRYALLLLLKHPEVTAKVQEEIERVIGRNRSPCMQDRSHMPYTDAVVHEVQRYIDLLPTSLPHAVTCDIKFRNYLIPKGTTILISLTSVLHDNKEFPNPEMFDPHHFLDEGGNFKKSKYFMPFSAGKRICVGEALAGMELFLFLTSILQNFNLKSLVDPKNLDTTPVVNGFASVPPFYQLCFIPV
CYP2C9 inhib: human CYP2C9 inhibition; P11712; CYP2C9 Supersomes, luciferin-H conversion, luminescence; inhibition, % at 5 µM; 96,000 compounds, 20% hits; AID 777;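 active means blocking of liver enzyme CYP2C9 beyond about 50% at 5 µM, limit read from the data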
Measles CPE: protection of cells from measles virus. Measles virus-infected cells, CPE protection, absorbance. protection (pct of control), % at 4 µM. 140,000 compounds, 1.5% hits; in the data active means protection mostly above about 24%, no sharp cut-off; inactive means mostly below about 26%
A number is an active result; i = inactive; nt = no result given.

SMILES | CYP2C19 act | CYP2C19 inhib | CYP2C9 activ | CYP2C9 inhib | Measles CPE
O=C(CSc1nc2ccsc2c(=O)n1NC(=O)c1ccccc1)NCc1ccco1 | i | 59.5 | i | 64.5 | i
CCOc1ccc(C2CC(=O)NC(SCC(=O)OC)=C2C#N)cc1 (configuration not stated) | i | i | i | 69 | i
Nc1c(C(=O)c2ccccc2)sc2snc(SCC(=O)c3ccccc3)c12 | i | i | i | 83.2 | i
CC(C)C1Cc2c(sc3[nH]c(=S)n(Cc4ccccc4)c(=O)c23)CO1 (configuration not stated) | i | i | i | 77 | i
COc1ccc(Cl)cc1NC(=O)c1ccco1 | i | i | 4.2 | i | i
Cc1ccc(Cl)cc1Nc1nc(-c2sc(NC(=O)c3ccco3)nc2C)cs1 | i | i | i | 57 | i
O=C1NC(=O)/C(=C/c2ccccc2Oc2ccc(Cl)cc2)S1 | i | i | i | 72 | i
CC(C)(C)c1ccc(OCC(=O)NNC(=S)NC(=O)c2ccccc2[N+](=O)[O-])c(Br)c1 | nt | nt | nt | nt | i
O=C(NCC1CCCO1)C1CC(c2ccc(Cl)c(Cl)c2)=NO1 (configuration not stated) | i | i | 2.5 | i | i
CCCOP(=O)(c1ccc(N(C)C)cc1)C(O)c1ccncc1 (configuration not stated) | i | i | i | i | i
Cc1ccc(CN(Cc2ccco2)S(=O)(=O)c2ccc(S(=O)(=O)NCC3CCCO3)cc2)cc1 (configuration not stated) | nt | nt | nt | nt | i
COc1cc(OC)c2c(c1)C(=O)c1cc(OC)cc(OC)c1C2=O | i | i | i | i | i
COc1ccc(C(=O)NCC(C)(C)SCc2c(C)cc(C)cc2C)cc1 | i | i | i | i | i
Cc1sc2nc(SCC(=O)N(C)C)[nH]c(=O)c2c1C | i | i | i | 54 | i
CC(CC(=O)NCc1ccccc1)C1CCCO1 (configuration not stated) | i | i | i | 60 | i
Cc1cc(C)cc(CSc2nnc(C)c(=O)[nH]2)c1 | i | i | i | 86 | i
c1ccc(-n2c(-c3ccncc3)nnc2-c2cccs2)cc1 | i | 71 | i | 54 | i
O=C(O)CC(=O)Nc1ccccc1C(=O)O | i | i | i | i | i
COc1ccc(S(=O)(=O)N2Cc3ccccc3CC2C(=O)Nc2ccc(O)cc2)cc1OC (configuration not stated) | i | 79.5 | i | 91.3 | i
CC(C)CN(C#N)c1nc(N2CCOCC2)nc(N2CCOCC2)n1 | i | i | i | 51 | i
CC(=O)Nc1ccc(C(=O)CSc2cc(C)c3cccc(C)c3n2)cc1 | nt | nt | nt | nt | i
COc1ccc(CC(=O)NCCN2CCCC2)cc1 | i | i | i | i | i
COC(=O)c1c(NC(=O)c2ccc(C)c(S(=O)(=O)Nc3ccccc3C)c2)sc2c1CCCC2 | i | i | i | 59 | i
COc1ccccc1-c1c(C(F)(F)F)oc2cc(OC(=O)c3cccc([N+](=O)[O-])c3C)ccc2c1=O | i | 76 | i | 73 | i
CCn1c(C2CC(=O)N(c3ccc(C)c(C)c3)C2)nc2ccccc21 (configuration not stated) | i | 52.7 | i | i | nt
SMILES | CYP2C19 act | CYP2C19 inhib | CYP2C9 activ | CYP2C9 inhib | Measles CPE
CCC1Sc2ccccc2N(CC(=O)NCCC(C)C)C1=O (configuration not stated) | i | i | i | i | i
COCCn1c(=O)c2c(nc3n2CCN3c2ccc(C)cc2)n(C)c1=O | i | i | i | i | nt
O=C(COc1ccccc1Cl)N1CCN(c2ncccn2)CC1 | i | 92 | i | i | i
CCC1S/C(=C(\C#N)C(=O)NCc2ccco2)N(c2ccc(F)cc2)C1=O (configuration not stated) | i | i | i | i | i
CS(=O)(=O)N1CCN(c2ccc(Cl)cc2[N+](=O)[O-])CC1 | nt | nt | nt | nt | i
CNC(=O)/C=C1\NC(C)(C)Cc2c1ccc1ccccc21 | i | 67 | i | i | i
Cc1csc(SCC(=O)NC(=O)NCc2ccccc2)n1 | i | i | i | i | i
COc1ccc(N(CC(=O)NN=C2CCCC2)S(=O)(=O)c2ccccc2)cc1 | i | 51.4 | i | i | 44.0
COc1cc(/C=C(\C#N)c2nc3ccc(C)cc3[nH]2)c([N+](=O)[O-])cc1OC | i | i | i | i | i
CC(=O)c1cccc(NC(=O)C(OC(=O)c2cccc(S(=O)(=O)N(C)c3ccccc3)c2)c2ccccc2)c1 (configuration not stated) | nt | nt | nt | nt | i
OCCN1CCN(CC(O)COc2ccc3ccccc3c2)CC1 (configuration not stated) | i | i | i | i | i
CCOC(=O)c1ccc(NC(=O)CNS(=O)(=O)c2ccccc2)cc1 | nt | nt | nt | nt | i
CNC(=O)CN(C1CCCCC1)S(=O)(=O)c1ccc(OC)c(Cl)c1 | i | i | i | i | i
CCC(=O)Nc1ccc(C(=O)NNC(=O)Cc2ccccc2)cc1 | nt | nt | nt | nt | i
N#CC1=C(N)c2ccccc2CC12CCCCC2 | i | i | i | 78 | i
CCOc1ccc(NC(=O)C2=C(C)NC(=S)NC2c2ccc(O)c(OC)c2)cc1 (configuration not stated) | nt | nt | nt | nt | i
CCN(CC)S(=O)(=O)c1ccc(Cl)c(OC)c1 | i | 89.2 | 2.4 | i | i
O=C(CN(CCO)c1ccccc1)NC12CC3CC(CC(C3)C1)C2 | i | i | i | i | i
O=C(Cc1cccs1)Nn1c(Cc2cccs2)nc2ccccc2c1=O | i | i | i | 71.8 | i
C=Cn1nc(C)c2ccccc2c1=O | i | i | i | i | i
CCn1nc(C)c(/C=N/NC(=O)c2ccc3c(c2)c(C)c(C)n3Cc2ccccc2)c1C | i | 86 | i | 89 | i
CCOC(=O)c1ccc2c(c1)nc(SCc1cn3ccsc3n1)n2CC | i | i | i | 52 | i
CCC(C)NC(=O)c1ccccc1NC(=O)COc1ccc(OC)cc1 (configuration not stated) | i | 50.7 | i | 73.4 | i
CCCc1cc(=O)[nH]c(Nc2ccc(OC)c(Cl)c2)n1 | i | i | i | 72 | i
CCC(=O)Nc1cc(C(=O)OCC(=O)c2ccccc2)ccc1C | nt | nt | nt | nt | i
CC(C)c1nnc(NC(=O)CCC(=O)NCc2ccco2)s1 | i | i | i | i | i
CCOc1ccccc1N(CC(=O)NCC1CCCO1)C(=O)CCC(=O)Nc1ccccn1 (configuration not stated) | i | i | i | i | i
O=C1NC(=O)c2cc(NC(=O)C3CCCO3)ccc21 (configuration not stated) | i | i | i | 86 | i
CCOc1ccc(NS(=O)(=O)c2ccc3c(c2)oc(=O)n3C)cc1 | i | i | i | i | i
